The list is not random: actives were taken first. Their share in the collection is about 17%.
HT1080 IDH1KD tx: qHTS for induction of synthetic lethality in tumor cells producing 2HG: qHTS for the HT-1080-IDH1KD cell line; Potency, µM (highest dose often 46.1 µM), for inactives: at the top dose activity, negative = toxicity, usual class: cytotoxic; 360,000 tested, 2% active; AID 686971, 2013; HT-1080 IDH1 knockdown viability, ATP luminescence, 48 h;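 further: 0% = DMSO wells and -100% = cell-free medium wells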
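HT-1080-IDH1KD cells (IDH1 knocked down), 750/well in RPMI with 5% FBS, treated with compound 48 h at 37 degrees C. Viability by CellTiter-Glo luminescence, normalised to DMSO and no-cell wells; concentration-response curves classed.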
HT1080NT lethal: qHTS for induction of synthetic lethality in tumor cells producing 2HG: qHTS for the HT-1080-NT fibrosarcoma cell line; Potency, µM (series often up to 46.1 µM), for inactives: at the highest dose activity, negative = less viability, hits mostly cytotoxic; HT-1080-NT fibrosarcoma viability, CellTiter-Glo ATP luminescence, 48 h; 360,000 tested, 1.6% active; AID 686970, 2013;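 further: NT is the 2HG producing partner of a matched IDH1 knockdown line; 0% = DMSO-treated cells and -100% = media-only wells without cells; nearly all actives have a fitted effect of over 55% in size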
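Viability of the 2HG-overproducing fibrosarcoma line after 48 hours of compound exposure at 37 degrees C was determined by luminescence with CellTiter-Glo, and concentration-effect curves were then fitted and categorized.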
DT40 TDP1 no CPT: qHTS for Inhibitors of human tyrosyl-DNA phosphodiesterase 1 (TDP1): qHTS in cells in absence of CPT; DT40 Tdp1-/- hTDP1 cells, no CPT, ATP luminescence, 48 h; Potency, µM (series often up to 46.2 µM), for the others: at the highest dose activity change, negative = growth inhibition, actives largely listed as inhibitors; 420,000 tested, 15% active; AID 686978, 2013; further: on the % scale 0 is the no-effect control and ±100 the full control effect; nearly all actives have a fitted effect of over 55% in size
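Chicken DT40 Tdp1-/- cells stably complemented with human TDP1 were seeded at 400 cells/well with DMSO in place of 20 nM camptothecin. After compound pinning, cells grew at least 48 hr at 37 °C; viability read by CellTiter-Glo luminescence.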
TDP1 cell CPT: qHTS for Inhibitors of human tyrosyl-DNA phosphodiesterase 1 (TDP1): qHTS in cells in presence of CPT | chicken DT40 Tdp1-/-;hTDP1 cells + 20 nM CPT, ATP luminescence, 48 h | Potency, µM (titrated, usually from 46.2 µM), inactives show top-dose activity change, negative = growth inhibition, usual class: inhibitors | AID 686979, 2013 | 420,000 tested, 12% active; further: on the % scale 0 is the no-effect control and ±100 the full control effect; nearly all actives have a fitted effect of over 55% in size
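Chicken DT40 Tdp1-/- cells complemented with human TDP1, 400 cells/well, exposed to compounds plus 20 nM camptothecin for at least 48 h at 37 C; viability read as ATP content by CellTiter-Glo luminescence.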
HepG2 viability: qHTS for Inhibitors of TGF-b: Cytotox Counterscreen; HepG2 CAGA-GFP viability, ATP luminescence, 18 h; 410,000 tested, 0.76% active; Potency, µM (highest dose often 46.1 µM), for the others: top-dose activity change, negative = cytotoxicity, hits mostly cytotoxic; AID 588856, 2011
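HepG2 CAGA-GFP cells (1000/well, DMEM with 1% FBS) received compound, then TGF-beta at 500 pg/mL final, and were incubated 18 hours at 37 degrees C. Viability was read by CellTiter-Glo luminescence. Media-only wells were set as complete cell-killing and DMSO as no toxicity.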
TGFb inhibitor: qHTS for Inhibitors of TGF-b; 410,000 tested, 1.2% active; Potency, µM (titrated, usually from 46.1 µM), for the others: top-dose activity, negative = inhibition, most hits filed as inhibitors; HepG2 CAGA-GFP TGF-b/SMAD3 reporter, GFP fluorescence, 18 h; TGF-beta stimulated, 500 pg/mL final; AID 588855, 2011; further: on the % scale 0 is the no-effect control and ±100 the full control effect; nearly all actives have a fitted effect of over 65% in size
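HEPG2 CAGA-GFP reporter cells (1000/well, DMEM with 1% FBS) received compounds, then recombinant TGF-beta at 500 pg/mL final for 18 hours at 37 degrees C. Per-cell GFP summed per well was normalised to unstimulated and stimulated DMSO controls before curve fitting.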
* marks the source's active call; other numbers are inactive results; u = inconclusive; x = no result shown; [ ] = dose if it differs, or a comment. The call rests on the fitted dose curve; in most records, active means well fitted curve in the direction sought with a large enough effect; inconclusive means small, poorly fitted or top-dose-only effect, or another doubt; inactive means no such curve, though single readings can be large; an effect the other way counts as inactive or inconclusive. Potency means the concentration at half of the fitted maximal effect.

SMILES | HT1080 IDH1KD tx | HT1080NT lethal | DT40 TDP1 no CPT | TDP1 cell CPT | HepG2 viability | TGFb inhibitor
CCOc1ccc(/C=C2/Sc3ccc(C(=O)N4CCOCC4)cc3N(C)C2=O)cc1OC | u | -16.1% | 16.4µM* | u | -6.8% | -12.5%
O=C1NC(=S)S/C1=C\C=C\c1ccc([N+](=O)[O-])o1 | 5.17µM* | 5.8µM* | 2.31µM* | 1.64µM* | -105.4% | 2.24µM*
CNC(=O)c1cc(-c2cccs2)on1 | x | x | u | u | -9.1% | u
CNC(=O)c1nnsc1S(=O)(=O)c1ccc(Cl)cc1 | 2.91µM* | u | 1.46µM* | 0.731µM* | 17.8µM* | 11.2µM*
O=C(Nc1ccccc1F)c1nc(S(=O)(=O)Cc2ccccc2F)ncc1Cl | x | x | 0.92µM* | 1.3µM* | 8.91µM* | 4.47µM*
C=CCc1c(C)nc(-c2ccccc2)nc1Nc1ccccc1O | 16.4µM* | u | u | u | -28.9% | u
CN(C)c1cc(Cl)c2nonc2c1N | 0.6% | 2.1% | 2.8% | 3.5% | -15.2% | u
C=CC[C@H](CC(=O)NCCO)C(=O)N[C@H](COC(=O)[C@@H](CC=C)Cc1ccc(F)cc1)C(C)(C)C | 0.4% | -4.2% | 18.4µM* | u | -85.3% | -10.4%
CCCc1noc2c1/C(=N\O)CC(c1ccccc1)C2 (configuration not stated) | -8.0% | -7.7% | u | -20.4% | 2.5% | -2.5%
COc1ccc(-c2cc(C(F)(F)F)nc(SCC(=O)NCc3cnn(C)c3C)n2)cc1OC | -7.4% | 5.5% | -3.2% | -28.5% | 18.9% | -1.7%
CC/C(=N/OC(=O)c1cccc(C)c1)C(=O)c1cccs1 | 8.9% | 0.8% | 8.2% | -2.1% | 3.4% | -2.5%
Nn1c(Cc2cccc3ccccc23)nnc1SCc1ccc(Cl)c(Cl)c1 | u | u | -22.3% | -12.9% | 3.6% | u
Cc1ccc(-n2c(C)cc(C(=O)COc3c(CO)cc(F)cc3CO)c2C)cc1C | -3.8% | 0.2% | 3.66µM* | 9.2µM* | 2.1% | u
COC(=O)C[C@H]1C=C[C@H](NC(=O)Nc2ccccc2F)[C@@H](CO)O1 | 27.8% | 27.0% | 3.4% | 1.1% | x | x
COc1ccc(C2=CSC3=C(C(=O)c4cccc(S(=O)(=O)N(C)C)c4)CCN23)cc1 | 5.1% | 0.6% | 16.4µM* | 23.1µM* | -4.2% | 23.5%
COc1cccc(CSc2nc3ccncc3[nH]2)c1 | -24.6% | -27.1% | 18.4µM* | u | -61.6% | 0.0%
Cn1cccc1C(=O)N1CCC2(CC1)CN(C(=O)Nc1cccc(F)c1)C2 | x | x | u | -9.6% | x | x
COc1cc(C(C)=O)ccc1OCC(=O)Nc1ccc(S(=O)(=O)N2CCCCC2)cc1 | 1.8% | -0.5% | 0.461µM* | -95.4% | -0.1% | -0.9%
c1ccc(-c2ccc(-c3csc4ncnc(Sc5nnnn5-c5ccccc5)c34)cc2)cc1 | x | x | 6.31µM* | 7.08µM* | -10.8% | u
Cc1cc(-c2csc(NC(=O)c3cc4ccccc4o3)n2)c(C)n1C | -3.0% | 8.5% | u | u | 4.9% | -6.7%
CN1/C(=C\C(=O)CSc2nnc(NCc3ccccc3)s2)C(C)(C)c2ccccc21 | -12.7% | -6.2% | u | 14.6µM* | -44.1% | u
C(=C\c1ccccc1)/CN1CCN(C(c2cccc3ccccc23)c2nnnn2-c2ccc3c(c2)OCCO3)CC1 (configuration not stated) | -24.8% | -24.1% | 8.2µM* | 13µM* | -34.5% | -20.2%
CCOc1ccc(C(=O)NC(=S)Nc2cccc(S(=O)(=O)NC3=NCCC3)c2)cc1 | 1.03µM* | 0.461µM* | 0.82µM* | 0.82µM* | 8.6% | -26.6%
CS(=O)(=O)c1ccccc1-c1nc(-c2ccc([N+](=O)[O-])cc2)no1 | 10.0% | 11.0% | 1.6% | 15.8% | -17.2% | -8.5%
C[C@@H]1COC(=O)[C@@H](Cc2ccc(F)cc2)C/C=C\C[C@@H](CC(=O)N(CCO)Cc2ccccc2)C(=O)N1 | 4.2% | 3.4% | u | u | -25.8% | u
SMILES | HT1080 IDH1KD tx | HT1080NT lethal | DT40 TDP1 no CPT | TDP1 cell CPT | HepG2 viability | TGFb inhibitor
CC1(C)SC(=S)N(/N=C/c2cccnc2)C1N(O)C(=O)Nc1ccccc1 (configuration not stated) | 5.4% | 9.5% | -15.0% | -0.4% | 14.5% | 4.1%
O=C(Oc1ccnc2cc(Cl)ccc12)N1CCCCCC1 | -13.2% | -20.5% | 23.1µM* | u | 5.3% | u
CCOC(=O)c1cc(-c2ccncc2)nc2c1c(C)nn2-c1ccccn1 | -10.8% | -21.8% | 16.4µM* | u | -26.2% | -11.8%
COc1ccc(/C=C/C(=O)c2c(O)c(OC)c3occc3c2OC)cc1OC | 11.2µM* | 17.8µM* | 10µM* | 11.2µM* | x | x
CCCN(C(=O)Cn1nc(Cc2ccncc2)c2ccccc2c1=O)c1ccccc1C | x | x | u | u | -31.8% | u
O=C(/C=C/c1cccc([N+](=O)[O-])c1)OCC(=O)N1CCCCC1 | -16.0% | -1.1% | 5.3% | 11.7% | -13.3% | 4.7%
CCc1ccccc1NC(=O)c1ccc2c(c1)c(C)c(C)n2Cc1ccccc1 | x | x | u | u | -35.2% | 0.0%
CC(=O)Oc1ccc(C(=O)Nc2ccccc2NC(=O)c2ccc(OC(C)=O)cc2)cc1 | 6.9% | -3.1% | -12.3% | -14.4% | -17.6% | -0.7%
CCOC(=O)C1CCCN(c2ncnc3c2cnn3-c2ccc(C)c(Cl)c2)C1 (configuration not stated) | x | x | -13.6% | u | -17.6% | -19.1%
COc1cccc(/C=N/NC(=O)NC2CCCCC2)c1O | -1.6% | -0.6% | -19.9% | 1.1% | -37.7% | 3.2%
CCCc1nc2ccccc2c(=O)n1/N=C/c1ccccc1O | u | u | -22.2% | u | -36.1% | 2.82µM*
CCOC(=O)C1=C(N)Oc2ccc(Br)cc2C1C(C#N)C(=O)OCC (configuration not stated) | x | x | 2.8% | -4.9% | x | x

Source: PubChem (National Center for Advancing Translational Sciences (NCATS))
